# The full data set covers some 21,000 targets. This sample favours those with the largest changes.
# Compound: CC1Cc2ccccc2N1C(=O)C1CCCN(C1)C(=O)CCl (mixture of isomers) [TRIM25 ligand 11 (diastereomer mixture)]
# Test: probe-labelled cysteine peptide fold change vs DMSO (competition) (log2 fold change); higher = less target engagement (more negative = stronger competition)
# Details: THP-1, incubation time: 4 h
# 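Also: competitive chemoproteomic profiling in live THP-1 cells with an iodoacetamide desthiobiotin (IA-DTB) probe, comparing probe-labelled peptide intensities in compound-treated cells against DMSO-treated controls.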
# UniProt P55072, sequence (P55072 whole entry, looked up): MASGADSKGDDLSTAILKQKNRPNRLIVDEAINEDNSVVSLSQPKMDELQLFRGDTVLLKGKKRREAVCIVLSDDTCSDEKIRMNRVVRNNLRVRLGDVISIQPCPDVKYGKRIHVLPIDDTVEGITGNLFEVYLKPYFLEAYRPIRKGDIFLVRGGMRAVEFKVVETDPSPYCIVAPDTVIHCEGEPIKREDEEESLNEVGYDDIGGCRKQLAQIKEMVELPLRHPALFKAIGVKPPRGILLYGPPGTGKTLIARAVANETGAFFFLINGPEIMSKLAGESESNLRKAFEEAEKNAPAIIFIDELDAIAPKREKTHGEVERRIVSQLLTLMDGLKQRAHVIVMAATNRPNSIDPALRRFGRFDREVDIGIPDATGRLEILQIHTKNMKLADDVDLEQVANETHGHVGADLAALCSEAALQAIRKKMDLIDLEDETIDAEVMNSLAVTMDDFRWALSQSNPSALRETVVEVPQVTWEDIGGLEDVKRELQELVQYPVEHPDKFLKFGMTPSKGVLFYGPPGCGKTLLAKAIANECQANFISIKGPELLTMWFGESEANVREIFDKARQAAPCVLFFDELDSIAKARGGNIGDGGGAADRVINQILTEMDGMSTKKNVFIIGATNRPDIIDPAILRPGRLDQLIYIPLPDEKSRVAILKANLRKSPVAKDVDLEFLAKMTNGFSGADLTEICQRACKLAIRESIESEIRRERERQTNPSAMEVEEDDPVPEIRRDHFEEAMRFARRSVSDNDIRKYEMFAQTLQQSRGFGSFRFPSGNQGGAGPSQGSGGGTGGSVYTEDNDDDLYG
# UniProt P23025, sequence (P23025 whole entry): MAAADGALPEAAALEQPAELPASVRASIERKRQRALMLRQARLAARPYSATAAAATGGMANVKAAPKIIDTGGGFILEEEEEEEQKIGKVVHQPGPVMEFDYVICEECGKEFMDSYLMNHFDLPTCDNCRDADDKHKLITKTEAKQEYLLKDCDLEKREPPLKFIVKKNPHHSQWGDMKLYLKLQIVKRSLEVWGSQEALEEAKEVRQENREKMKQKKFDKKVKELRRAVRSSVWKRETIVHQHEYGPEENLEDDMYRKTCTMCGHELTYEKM
# UniProt O95801, sequence (O95801 whole entry, looked up): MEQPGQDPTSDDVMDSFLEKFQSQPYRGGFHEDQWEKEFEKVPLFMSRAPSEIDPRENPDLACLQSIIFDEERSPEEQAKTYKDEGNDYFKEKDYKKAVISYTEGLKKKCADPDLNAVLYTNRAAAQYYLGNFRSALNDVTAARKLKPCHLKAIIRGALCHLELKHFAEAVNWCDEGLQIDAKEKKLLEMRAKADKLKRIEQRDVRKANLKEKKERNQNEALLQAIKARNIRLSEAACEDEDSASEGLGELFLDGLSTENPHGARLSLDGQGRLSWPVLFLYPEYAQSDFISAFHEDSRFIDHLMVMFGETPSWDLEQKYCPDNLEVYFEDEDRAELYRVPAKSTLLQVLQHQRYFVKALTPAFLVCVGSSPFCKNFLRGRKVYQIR
# UniProt Q01831, sequence (Q01831 whole entry, looked up): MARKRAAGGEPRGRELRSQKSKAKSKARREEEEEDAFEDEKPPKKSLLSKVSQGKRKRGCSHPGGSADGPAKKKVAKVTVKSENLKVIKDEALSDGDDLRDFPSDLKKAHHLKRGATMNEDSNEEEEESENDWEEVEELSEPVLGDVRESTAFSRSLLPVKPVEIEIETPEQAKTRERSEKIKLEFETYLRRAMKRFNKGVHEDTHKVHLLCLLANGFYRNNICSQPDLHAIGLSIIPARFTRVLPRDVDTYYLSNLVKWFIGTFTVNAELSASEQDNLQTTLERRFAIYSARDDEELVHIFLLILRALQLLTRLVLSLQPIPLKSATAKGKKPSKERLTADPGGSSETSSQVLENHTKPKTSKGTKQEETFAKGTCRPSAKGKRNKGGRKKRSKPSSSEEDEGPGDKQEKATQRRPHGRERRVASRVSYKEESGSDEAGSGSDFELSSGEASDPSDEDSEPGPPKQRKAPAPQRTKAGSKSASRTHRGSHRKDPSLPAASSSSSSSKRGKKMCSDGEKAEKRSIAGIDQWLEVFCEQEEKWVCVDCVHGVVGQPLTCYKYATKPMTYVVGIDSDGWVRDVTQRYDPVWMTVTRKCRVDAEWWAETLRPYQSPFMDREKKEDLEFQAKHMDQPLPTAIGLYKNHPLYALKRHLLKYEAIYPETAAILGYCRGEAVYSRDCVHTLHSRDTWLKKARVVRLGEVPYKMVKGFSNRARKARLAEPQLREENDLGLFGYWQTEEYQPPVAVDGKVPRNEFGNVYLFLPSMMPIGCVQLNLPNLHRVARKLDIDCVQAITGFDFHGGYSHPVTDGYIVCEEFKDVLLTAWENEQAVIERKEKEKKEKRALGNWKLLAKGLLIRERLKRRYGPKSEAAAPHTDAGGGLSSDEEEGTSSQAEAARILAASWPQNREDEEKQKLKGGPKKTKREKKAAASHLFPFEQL
# UniProt Q99757, sequence (Q99757 whole entry, looked up): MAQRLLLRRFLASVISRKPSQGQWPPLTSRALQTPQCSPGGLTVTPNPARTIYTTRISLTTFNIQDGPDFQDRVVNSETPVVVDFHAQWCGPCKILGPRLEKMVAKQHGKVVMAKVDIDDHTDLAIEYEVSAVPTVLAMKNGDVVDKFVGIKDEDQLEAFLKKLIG
# UniProt Q16851, sequence (Q16851 whole entry, looked up): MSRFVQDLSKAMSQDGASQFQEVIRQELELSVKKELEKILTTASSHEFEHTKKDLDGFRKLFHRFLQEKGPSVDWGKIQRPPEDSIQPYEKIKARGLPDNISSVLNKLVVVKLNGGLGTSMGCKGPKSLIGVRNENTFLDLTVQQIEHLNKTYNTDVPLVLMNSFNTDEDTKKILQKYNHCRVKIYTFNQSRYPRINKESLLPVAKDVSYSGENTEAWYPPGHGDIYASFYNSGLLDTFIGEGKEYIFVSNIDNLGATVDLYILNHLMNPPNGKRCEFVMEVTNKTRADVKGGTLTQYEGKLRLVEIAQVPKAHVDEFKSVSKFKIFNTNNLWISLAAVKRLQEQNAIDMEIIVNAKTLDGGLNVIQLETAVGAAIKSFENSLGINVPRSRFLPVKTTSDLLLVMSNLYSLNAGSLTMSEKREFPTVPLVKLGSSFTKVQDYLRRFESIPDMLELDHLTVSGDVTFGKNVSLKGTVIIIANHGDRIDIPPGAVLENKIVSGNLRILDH
# UniProt Q9NW82, sequence (Q9NW82 whole entry, looked up): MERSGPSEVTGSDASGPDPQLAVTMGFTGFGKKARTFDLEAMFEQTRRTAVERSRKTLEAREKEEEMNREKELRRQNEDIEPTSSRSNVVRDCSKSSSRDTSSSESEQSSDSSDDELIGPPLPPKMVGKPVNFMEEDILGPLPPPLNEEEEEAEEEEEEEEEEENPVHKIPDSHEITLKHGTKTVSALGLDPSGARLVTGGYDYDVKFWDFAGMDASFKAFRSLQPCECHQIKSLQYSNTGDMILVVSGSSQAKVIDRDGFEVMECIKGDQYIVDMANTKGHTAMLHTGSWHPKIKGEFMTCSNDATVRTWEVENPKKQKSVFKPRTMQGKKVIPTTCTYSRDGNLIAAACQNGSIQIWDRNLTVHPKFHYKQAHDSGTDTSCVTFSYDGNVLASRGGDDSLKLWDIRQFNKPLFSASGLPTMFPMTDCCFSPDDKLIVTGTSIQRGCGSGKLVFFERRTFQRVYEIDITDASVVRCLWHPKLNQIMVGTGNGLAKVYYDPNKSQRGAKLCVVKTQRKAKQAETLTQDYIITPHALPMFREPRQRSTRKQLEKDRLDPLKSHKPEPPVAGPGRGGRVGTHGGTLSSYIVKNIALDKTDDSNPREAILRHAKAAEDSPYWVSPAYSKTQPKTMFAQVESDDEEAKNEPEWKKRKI
# UniProt Q16881, sequence (Q16881 whole entry, looked up): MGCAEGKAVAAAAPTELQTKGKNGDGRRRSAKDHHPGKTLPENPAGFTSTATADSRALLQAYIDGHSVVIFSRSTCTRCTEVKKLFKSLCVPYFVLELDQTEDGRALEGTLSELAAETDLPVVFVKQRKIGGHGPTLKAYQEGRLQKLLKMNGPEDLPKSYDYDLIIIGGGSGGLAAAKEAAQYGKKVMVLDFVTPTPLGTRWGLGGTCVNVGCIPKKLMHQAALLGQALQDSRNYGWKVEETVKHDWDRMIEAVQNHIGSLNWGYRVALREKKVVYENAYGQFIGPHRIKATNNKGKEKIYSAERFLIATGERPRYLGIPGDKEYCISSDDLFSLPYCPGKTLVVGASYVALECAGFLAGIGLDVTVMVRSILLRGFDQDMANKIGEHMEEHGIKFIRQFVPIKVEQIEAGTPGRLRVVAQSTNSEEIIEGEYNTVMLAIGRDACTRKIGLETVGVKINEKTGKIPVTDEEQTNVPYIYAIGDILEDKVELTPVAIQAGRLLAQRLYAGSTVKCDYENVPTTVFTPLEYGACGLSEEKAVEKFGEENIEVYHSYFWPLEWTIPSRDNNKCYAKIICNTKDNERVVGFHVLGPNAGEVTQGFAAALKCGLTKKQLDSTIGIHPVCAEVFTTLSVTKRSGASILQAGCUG
# UniProt Q8IWB7, sequence (Q8IWB7 whole entry, looked up): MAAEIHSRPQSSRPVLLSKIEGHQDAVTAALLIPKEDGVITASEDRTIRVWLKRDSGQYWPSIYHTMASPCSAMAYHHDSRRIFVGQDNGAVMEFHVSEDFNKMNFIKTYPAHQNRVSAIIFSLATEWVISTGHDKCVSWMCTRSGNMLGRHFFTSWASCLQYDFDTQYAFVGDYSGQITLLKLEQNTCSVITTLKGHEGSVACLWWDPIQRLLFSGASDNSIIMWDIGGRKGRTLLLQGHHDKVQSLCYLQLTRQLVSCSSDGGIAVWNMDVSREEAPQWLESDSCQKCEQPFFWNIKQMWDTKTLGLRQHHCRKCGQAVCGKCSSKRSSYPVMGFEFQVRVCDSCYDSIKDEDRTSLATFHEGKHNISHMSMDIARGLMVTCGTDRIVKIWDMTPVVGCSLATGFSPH
Target,probe-labelled cysteine peptide fold change (10 µM),probe-labelled cysteine peptide fold change (50 µM)
VAV1_P15498_31_VTWDGAQVCELAQALR (UniProt P15498),0.0648,0.411
VPS13B_Q7Z7G8_3937_VACDVEVDGVR (UniProt Q7Z7G8),0.0676,-0.592
UNK_Q9C0B0_299+308_CNDMQQSGSCPR (UniProt Q9C0B0),0.0296,-0.132
TXNL1_O43396_135+149_AGCECLNESDEHGFDNCLR (UniProt O43396),0.0914,-0.234
WDR47_O94967_672_GSIYCVAWSPCGQLLATGSNDK (UniProt O94967),-0.126,-0.567
UBR1_Q8IWV7_1726_LHLVWQQHCIIEEIAR (UniProt Q8IWV7),-0.0216,0.0386
TXNRD1_Q16881_339_EYCISSDDLFSLPYCPGK (UniProt Q16881),0.364,0.552
TXN2_Q99757_93_VVNSETPVVVDFHAQWCGPCK (UniProt Q99757),-0.376,-1.25
UGP2_Q16851_123_LNGGLGTSMGCK (UniProt Q16851),-0.0886,-0.138
UAP1L1_Q3KQV9_271_LADPVFIGFCVLQGADCGAK (UniProt Q3KQV9),-0.0621,-0.144
UBR4_Q5T4S7_4839+4841_QMEELIEEPGLTCCICR (UniProt Q5T4S7),0.337,0.209
XPA_P23025_126+129_EFMDSYLMNHFDLPTCDNCR (UniProt P23025),0.169,0.182
VCPIP1_Q96JH7_219_SQECLIPVHVDGDGHCLVHAVSR (UniProt Q96JH7),-0.566,-1.68
WDFY1_Q8IWB7_189_LEQNTCSVITTLK (UniProt Q8IWB7),0.462,0.551
TUBB1_Q9H4B7_12_MREIVHIQIGQCGNQIGAK (UniProt Q9H4B7),0.489,0.674
UACA_Q9BZF9_481_ALALECER (UniProt Q9BZF9),-0.0367,0.0956
TTC28_Q96AY4_726_ALGNLGDIFICK (UniProt Q96AY4),0.224,0.1
WDFY4_Q6ZS81_1763_HHQEEVLQAGLCTEGALLLLEMLK (UniProt Q6ZS81),0.571,0.181
UHRF1_Q96T88_497_TAEQSCDQK (UniProt Q96T88),0.0456,-0.184

Target,probe-labelled cysteine peptide fold change (10 µM),probe-labelled cysteine peptide fold change (50 µM)
UBR4_Q5T4S7_1662_LCTFTITQK (UniProt Q5T4S7),-0.119,-0.0801
TTC4_O95801_174_HFAEAVNWCDEGLQIDAK (UniProt O95801),-0.0931,0.216
VCP_P55072_105_LGDVISIQPCPDVK (UniProt P55072),-0.0602,-0.113
UAP1L1_Q3KQV9_271+278_LADPVFIGFCVLQGADCGAK (UniProt Q3KQV9),0.0951,0.0877
XPC_Q01831_514_MCSDGEK (UniProt Q01831),-0.0167,-0.0661
UIMC1_Q96RL1_121_AIAESLNSCRPSDASATR (UniProt Q96RL1),0.14,-0.0493
UBAP1_Q9NZ09_243_ATLDFKPLHKPNGFITLPQLGNCEK (UniProt Q9NZ09),-0.241,-0.382
VCPIP1_Q96JH7_207+219_SQECLIPVHVDGDGHCLVHAVSR (UniProt Q96JH7),-0.42,-1.06
UAP1L1_Q3KQV9_50_AALLAELALLEPEALREHCR (UniProt Q3KQV9),0.0804,0.0782
UFC1_Q9Y3C8_116_ICLTDHFKPLWAR (UniProt Q9Y3C8),-0.522,-0.68
UBR5_O95071_1942_SHNDEHSDVLPVLDVCSLK (UniProt O95071),-0.586,-0.263
UBR7_Q8N806_374_VQQVELICEYNDLK (UniProt Q8N806),-0.0738,0.0769
VPS18_Q9P253_947_ADLDELVAAECVYCGELMIR (UniProt Q9P253),0.712,0.481
TTC21B_Q7Z4L5_72_QDVSLCSLLALIYAHK (UniProt Q7Z4L5),0.155,0.138
WDR70_Q9NW82_383_QAHDSGTDTSCVTFSYDGNVLASR (UniProt Q9NW82),0.312,-0.591
UFC1_Q9Y3C8_116_ICLTDHFK (UniProt Q9Y3C8),-0.127,-0.0548
VPS13C_Q709C8_2276+2289_GIEHSLIEENCGVVVESIQVTLECGLGHR (UniProt Q709C8),0.105,-0.00969
VARS_P26640_1185_CSIHLQLQGLVDPARELGK (UniProt P26640),-0.114,-0.105
WDR12_Q9GZL7_185_ALHCCR (UniProt Q9GZL7),0.0665,0.103
